Measured values as given in PubChem BioAssay.
The source made the active and inactive calls.

Legend:
[1] = tested on: Plasmodium falciparum Sir2 (PF13_0152, Sir2A); assay: pfSir2 binders on small-molecule microarrays, primary screen, biochemical, small-molecule microarray, 635 nm fluorescence (AID 1098); conditions: small-molecule microarray binding, fluorescence 635 nm; higher = more signal;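 also: score merges spot fluorescence intensity with its signal-to-noise ratio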
[2] = small-molecule microarray binders of probe aDKK1, primary screen, biochemical, biotinylated probe, 635/667 nm fluorescence (AID 1099); conditions: higher = more signal;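 also: score merges 667nm spot fluorescence with signal to noise across triplicate slides; reference of the scale not given here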
[3] = small-molecule microarray binders of probe aCHRDL2, primary screen, biochemical, biotinylated probe, 635/667 nm fluorescence (AID 1100); conditions: higher = more signal
[4] = splicing luciferase reporter signal modulators, primary screen, spliceosome inhibition project, cell-based, HEK293, splice +/- reporter (AID 1101); conditions: luminescence, 24 h, higher = more signal, called active from +8 up or from −8 down;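 also: HEK293 cells carrying a splicing-competent luciferase reporter gene; test concentration not given here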
[5] = molecular target: Fibroblast growth factor 10 (Homo sapiens) (UniProt O15520); assay: FGF10 binders on small-molecule microarrays, primary screen, biochemical, small-molecule microarray, 635 nm fluorescence (AID 1102); conditions: FGF10 binding, fluorescence 635 nm, higher = more signal
[6] = tested on: glycogen synthase kinase-3 (GSK3A per assay name; protocol says GSK3B); assay: GSK3 binders on small-molecule microarrays, primary screen, biochemical, small-molecule microarray, 635 nm fluorescence, GSK3A (AID 1103); conditions: small-molecule microarray binding, fluorescence 635 nm; higher = more signal; also: the record names both GSK3A and GSK3B
[7] = molecular target: Epidermal growth factor receptor (Homo sapiens) (UniProt P00533); assay: EGFR binders on small-molecule microarrays, primary screen, biochemical, small-molecule microarray, 635 nm fluorescence (AID 1104); conditions: EGFR binding, higher = more signal;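 also: score merges 667 nm emission intensity with spot signal to noise over triplicate slides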
[8] = molecular target: Follistatin-related protein 3 (Homo sapiens) (UniProt O95633); assay: FSTL3 binders on small-molecule microarrays, primary screen, biochemical, small-molecule microarray, 635 nm fluorescence (AID 1105); conditions: FSTL3 binding, higher = more signal;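 also: score merges emission near 667 nm and signal to noise per printed spot across three slides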
[9] = molecular target: Dickkopf-related protein 1 (Homo sapiens) (UniProt O94907); assay: DKK1 binders on small-molecule microarrays, primary screen, biochemical, small-molecule microarray, 635 nm fluorescence scan (AID 1106); conditions: DKK1 binding, higher = more signal;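 also: score merges emission near 667 nm with signal to noise over three replicate slides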
[10] = tested on: Inhibin beta A chain (activin A); assay: INHBA (activin A) binders on microarrays, primary screen, biochemical, small-molecule microarray, 635 nm fluorescence scan (AID 1107); conditions: small-molecule microarray binding, higher = more signal;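 also: mouse activin A protein probed at 4.33 µg/mL on printed slides; score merges bound-protein fluorescence near 667 nm with spot signal-to-noise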

Sequence of Dickkopf-related protein 1 (Homo sapiens) (O94907 whole entry, looked up): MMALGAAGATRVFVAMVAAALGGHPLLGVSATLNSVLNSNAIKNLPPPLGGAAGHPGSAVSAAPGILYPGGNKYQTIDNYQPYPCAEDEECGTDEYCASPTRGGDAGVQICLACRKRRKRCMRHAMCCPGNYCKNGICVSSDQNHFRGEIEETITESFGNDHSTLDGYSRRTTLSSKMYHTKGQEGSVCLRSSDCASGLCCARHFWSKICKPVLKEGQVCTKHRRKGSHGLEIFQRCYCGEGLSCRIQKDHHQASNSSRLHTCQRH
Sequence of Epidermal growth factor receptor (Homo sapiens) (P00533 whole entry, looked up): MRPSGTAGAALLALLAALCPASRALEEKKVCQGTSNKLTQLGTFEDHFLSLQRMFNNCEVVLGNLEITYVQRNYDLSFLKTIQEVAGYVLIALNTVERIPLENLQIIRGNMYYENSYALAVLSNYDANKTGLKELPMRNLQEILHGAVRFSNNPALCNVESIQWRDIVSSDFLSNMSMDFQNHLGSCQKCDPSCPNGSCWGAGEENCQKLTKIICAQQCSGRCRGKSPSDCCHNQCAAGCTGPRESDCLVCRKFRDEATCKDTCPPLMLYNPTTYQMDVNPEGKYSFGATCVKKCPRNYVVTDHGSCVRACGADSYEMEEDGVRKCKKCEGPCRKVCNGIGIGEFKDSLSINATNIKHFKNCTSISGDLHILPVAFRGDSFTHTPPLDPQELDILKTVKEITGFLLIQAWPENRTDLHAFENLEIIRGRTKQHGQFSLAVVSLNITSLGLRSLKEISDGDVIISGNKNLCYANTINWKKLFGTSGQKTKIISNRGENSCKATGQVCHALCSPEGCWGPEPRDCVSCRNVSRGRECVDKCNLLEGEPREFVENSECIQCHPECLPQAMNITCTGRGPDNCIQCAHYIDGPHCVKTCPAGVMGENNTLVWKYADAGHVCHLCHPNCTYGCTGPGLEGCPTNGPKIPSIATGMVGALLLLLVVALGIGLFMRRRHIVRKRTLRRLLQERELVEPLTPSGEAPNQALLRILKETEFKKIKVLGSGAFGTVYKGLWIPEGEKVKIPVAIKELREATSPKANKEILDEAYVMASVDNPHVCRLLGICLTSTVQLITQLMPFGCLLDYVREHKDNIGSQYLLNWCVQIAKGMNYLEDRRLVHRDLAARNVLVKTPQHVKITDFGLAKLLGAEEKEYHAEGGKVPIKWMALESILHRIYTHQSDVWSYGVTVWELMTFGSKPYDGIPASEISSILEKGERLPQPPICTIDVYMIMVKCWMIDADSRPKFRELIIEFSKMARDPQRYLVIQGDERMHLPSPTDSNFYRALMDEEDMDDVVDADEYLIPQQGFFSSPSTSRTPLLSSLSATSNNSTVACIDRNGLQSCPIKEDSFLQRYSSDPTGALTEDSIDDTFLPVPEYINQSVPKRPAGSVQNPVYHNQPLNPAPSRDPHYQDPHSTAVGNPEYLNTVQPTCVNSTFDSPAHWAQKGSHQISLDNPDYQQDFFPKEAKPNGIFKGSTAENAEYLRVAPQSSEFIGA
Sequence of Fibroblast growth factor 10 (Homo sapiens) (O15520 whole entry, looked up): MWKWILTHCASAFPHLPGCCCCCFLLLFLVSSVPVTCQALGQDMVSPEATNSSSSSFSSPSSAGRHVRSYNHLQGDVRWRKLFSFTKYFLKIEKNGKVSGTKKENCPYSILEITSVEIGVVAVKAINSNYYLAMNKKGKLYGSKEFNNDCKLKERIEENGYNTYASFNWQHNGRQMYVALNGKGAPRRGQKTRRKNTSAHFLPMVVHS
Sequence of Follistatin-related protein 3 (Homo sapiens) (O95633 whole entry, looked up): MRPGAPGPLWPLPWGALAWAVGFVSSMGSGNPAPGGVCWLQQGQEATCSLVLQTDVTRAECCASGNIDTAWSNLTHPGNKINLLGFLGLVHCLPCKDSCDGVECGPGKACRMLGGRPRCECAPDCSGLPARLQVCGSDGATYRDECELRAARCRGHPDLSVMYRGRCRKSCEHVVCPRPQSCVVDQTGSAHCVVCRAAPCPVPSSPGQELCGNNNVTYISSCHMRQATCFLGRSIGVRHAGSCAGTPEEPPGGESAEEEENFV

C=C(COC)/C(=C/C[C@H](OC(C)=O)c1ccc(CO)o1)c1cc(C(=O)OC)ccc1OC
composite z-score [1]: 1.12 | composite z-score [2]: 0.667 | composite z-score [3]: -0.201 | z-score [4]: -0.0994 (inactive) | composite z-score [5]: 0.483 | composite z-score [6]: -0.0434 | composite z-score [7]: -0.173 | composite z-score [8]: -0.0145 | composite z-score [9]: -0.164 | composite z-score [10]: 1.32

CCCCCCc1nc(-c2ccc(OC)nc2)cc2c1[Si](C(C)C)(C(C)C)O[C@H]2c1ccccc1
composite z-score [1]: 1.33 | composite z-score [2]: -0.0653 | composite z-score [3]: -0.459 | z-score [4]: -0.0107 (inactive) | composite z-score [5]: 0.289 | composite z-score [6]: -0.0539 | composite z-score [7]: 0.31 | composite z-score [8]: 0.633 | composite z-score [9]: 0.117 | composite z-score [10]: 0.318

CN(C)C(=O)[C@@]1(CCS(=O)(=O)c2ccccc2)COC(c2ccc(OCCCO)cc2)=N1
composite z-score [1]: 0.656 | composite z-score [2]: 0.476 | composite z-score [3]: 0.977 | z-score [4]: -0.824 (inactive) | composite z-score [5]: 0.314 | composite z-score [6]: 0.476 | composite z-score [7]: 0.0041 | composite z-score [8]: -0.448 | composite z-score [9]: -0.471 | composite z-score [10]: 1.04

COc1ccccc1CN1C(=O)c2ccccc2[C@@]2(Cc3ccccc3N(CC(C)C)C2=O)[C@@H]1c1ccc(CO)cc1
composite z-score [1]: -0.327 | composite z-score [2]: -0.266 | composite z-score [3]: 0.124 | z-score [4]: -0.686 (inactive) | composite z-score [5]: -0.285 | composite z-score [6]: -0.882 | composite z-score [7]: -0.284 | composite z-score [8]: -0.0344 | composite z-score [9]: 0.0603 | composite z-score [10]: 0.522

COc1ccc(C(O)C2C=CC3C(=O)N(Cc4ccccc4)C(=O)C3N2n2cnnc2)cc1OCc1ccccc1 (stereo not given)
composite z-score [1]: 0.504 | composite z-score [2]: -0.0756 | composite z-score [3]: 0.432 | z-score [4]: -1.91 (inactive) | composite z-score [5]: -0.245 | composite z-score [6]: 0.332 | composite z-score [7]: -0.283 | composite z-score [8]: 0.308 | composite z-score [9]: -0.192 | composite z-score [10]: 0.586

CN(C)CCCCCCNC(=O)[C@@H]1C[C@@H]2C(=O)N[C@@H](Cc3ccccc3)C(=O)N2[C@@H]1c1ccc(O)cc1
composite z-score [1]: 1.51 | composite z-score [2]: 0.026 | composite z-score [3]: -0.127 | z-score [4]: -0.926 (inactive) | composite z-score [5]: 1.06 | composite z-score [6]: 1.35 | composite z-score [7]: 1.37 | composite z-score [8]: 1.44 | composite z-score [9]: 1.38 | composite z-score [10]: 1.41

COC(=O)[C@@]1(CCS(=O)(=O)c2ccccc2)N=C(c2ccc(OCCCO)cc2)O[C@H]1c1ccccc1CN=[N+]=[N-]
composite z-score [1]: 1.21 | composite z-score [2]: 1.11 | composite z-score [3]: 1.2 | z-score [4]: 0.362 (inactive) | composite z-score [5]: 0.336 | composite z-score [6]: 1.24 | composite z-score [7]: 0.143 | composite z-score [8]: 1.01 | composite z-score [9]: -0.0332 | composite z-score [10]: 0.799

Oc1ccc2cc[n+](Cc3sc4ccccc4c3Cl)cc2c1
composite z-score [1]: 0.23 | composite z-score [2]: 0.0518 | composite z-score [3]: 0.799 | z-score [4]: -1.74 (inactive) | composite z-score [5]: 0.469 | composite z-score [6]: -0.402 | composite z-score [7]: -0.0568 | composite z-score [8]: 0.618 | composite z-score [9]: 0.481 | composite z-score [10]: 1.28

C=CCNC(=O)[C@H]1[C@@H]2C(=O)O[C@@H](c3ccccc3)[C@@H](c3ccccc3)N2[C@@H](c2ccccc2OCCO)[C@]12C(=O)Nc1ccc(C#CCC(C(=O)OC)C(=O)OC)cc12
composite z-score [1]: 0.797 | composite z-score [2]: 0.309 | composite z-score [3]: 0.973 | z-score [4]: -2.39 (inactive) | composite z-score [5]: 1.26 | composite z-score [6]: 1.33 | composite z-score [7]: 1.15 | composite z-score [8]: 1.37 | composite z-score [9]: 1.23 | composite z-score [10]: 0.568

C[N+](C)(C)CCCCCCNC(=O)[C@@H]1C[C@@H]2C(=O)N[C@@H](Cc3ccccc3)C(=O)N2[C@@H]1c1cccc(OCCO)c1
composite z-score [1]: 1.63 | composite z-score [2]: -0.147 | composite z-score [3]: 0.376 | z-score [4]: -0.189 (inactive) | composite z-score [5]: 0.72 | composite z-score [6]: 0.216 | composite z-score [7]: -0.0586 | composite z-score [8]: 1.32 | composite z-score [9]: 1.02 | composite z-score [10]: 0.615

CN(C)CCCC[C@@H]1NC(=O)[C@H]2C[C@@H](C(=O)NCCCCCCN)[C@@H](c3ccc(O)cc3)N2C1=O
composite z-score [1]: 0.436 | composite z-score [2]: 1.6 | composite z-score [3]: 1.07 | z-score [4]: -0.193 (inactive) | composite z-score [5]: 1.52 | composite z-score [6]: 1.29 | composite z-score [7]: 0.247 | composite z-score [8]: 1.41 | composite z-score [9]: 0.644 | composite z-score [10]: 1.17

O=C(OCc1ccccc1)C1=CCC2c3[nH]c4ccccc4c3C(=O)C1N2S(=O)(=O)c1ccccc1[N+](=O)[O-] (stereo not given)
composite z-score [1]: 1.42 | composite z-score [2]: 0.332 | composite z-score [3]: 0.381 | z-score [4]: -0.00197 (inactive) | composite z-score [5]: 1.33 | composite z-score [6]: 1.32 | composite z-score [7]: 0.727 | composite z-score [8]: 1.42 | composite z-score [9]: 0.109 | composite z-score [10]: 0.618

[N-]=[N+]=NCc1ccccc1[C@@H]1OC(c2ccc(OCCCO)cc2)=N[C@]1(Cc1ccccc1)C(=O)NCC(O)CO (stereo not given in full)
composite z-score [1]: 0.62 | composite z-score [2]: 0.914 | composite z-score [3]: 0.956 | z-score [4]: 0.371 (inactive) | composite z-score [5]: 0.899 | composite z-score [6]: 0.0871 | composite z-score [7]: -0.519 | composite z-score [8]: -1.19 | composite z-score [9]: -0.889 | composite z-score [10]: 0.68

C=C[C@@H](COC(=O)OC(C)(C)C)N(Cc1ccc(OC)cc1)S(=O)(=O)c1ccc(Br)cc1
composite z-score [1]: 0.487 | composite z-score [2]: -0.189 | composite z-score [3]: 0.166 | z-score [4]: 0.255 (inactive) | composite z-score [5]: 0.541 | composite z-score [6]: 0.632 | composite z-score [7]: 0.691 | composite z-score [8]: 1 | composite z-score [9]: 0.513 | composite z-score [10]: 0.841
